{
  "source": "PubChem BioAssay AID624414",
  "about": "(National Center for Advancing Translational Sciences (NCATS), 2012)",
  "note": "In all, about 410,000 compounds went through this assay and about 480 (0.12%) were called active. This is one part of a sample in which actives are shown more often than they occur. A number with no mark means an inactive call. Cut-off read from the data, not from the text of the source: active = activation above about 50%; inconclusive = mostly about 30% to 49%; inactive = weaker than that.",
  "data": [
    {"target": "Mucolipin-1 (Homo sapiens) (UniProt Q9GZU1)", "sequence (Q9GZU1 whole entry, looked up)": "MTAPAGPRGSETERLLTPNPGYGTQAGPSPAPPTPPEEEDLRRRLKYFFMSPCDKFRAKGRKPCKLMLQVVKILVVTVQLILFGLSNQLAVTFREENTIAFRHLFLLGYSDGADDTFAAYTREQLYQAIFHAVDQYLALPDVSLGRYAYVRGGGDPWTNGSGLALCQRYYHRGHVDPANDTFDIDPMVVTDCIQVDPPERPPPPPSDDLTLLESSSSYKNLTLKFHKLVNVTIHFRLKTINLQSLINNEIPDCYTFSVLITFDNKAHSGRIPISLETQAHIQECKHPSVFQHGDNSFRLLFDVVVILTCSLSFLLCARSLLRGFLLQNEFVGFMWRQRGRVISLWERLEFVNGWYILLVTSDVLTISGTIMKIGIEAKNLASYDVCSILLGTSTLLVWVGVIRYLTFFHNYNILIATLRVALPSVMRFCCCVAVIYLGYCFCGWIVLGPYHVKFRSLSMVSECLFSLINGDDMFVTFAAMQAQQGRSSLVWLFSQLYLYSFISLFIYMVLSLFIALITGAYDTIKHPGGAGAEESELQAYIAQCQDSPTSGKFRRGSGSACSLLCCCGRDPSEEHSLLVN", "assay": "qHTS for Agonists of the Human Mucolipin Transient Receptor Potential 1 (TRPML1); note: 0% is about no effect", "settings": "TRPML1-expressing cells, Ca2+ dye fluorescence, FDSS; stronger effect = higher value", "source_text": "Mutations of human Mucolipin transient receptor potential 1 (TRPML1) cause type IV mucolipidosis (ML4), a devastating neurodegenerative disease in young children. […] Currently, there is no treatment for ML4. […] Under physiological conditions, TRPMLs regulate membrane trafficking by transducing information about PI(3,5)P2 levels into changes in juxtaorganellar Ca2+, thereby triggering membrane fusion/fission events in the late endocytic pathways (endolysosomal trafficking). In addition, TRPML1 mediates release of Fe2+ from late endosomes and lysosomes, which is essential for cellular iron metabolism. Thus, impaired ion (Ca2+ and Fe2+) homeostasis underlies lysosomal dysfunction and ML4 phenotypes. In ML4 cells, the problem is twofold. First, defective Ca2+-dependent membrane trafficking due to TRPML1-deficiency causes accumulation of lipids and other bio-materials in the lysosome. The second strike comes from the lysosomal iron overload (due to impairment of TRPML1's Fe2+ conductivity), which converts the accumulated materials into the nondegradable (resistant to lysosomal degradation) lipofuscin (also called aging pigment) in the lysosome. Lipofuscin accumulation dramatically compromises the functions of lysosomes.\nNiemann-Pick type C (NPC) disease is another lysosome storage disease (LSD) with severe neurodegeneration during the childhood. Currently, there is no cure for NPC. […] Thus, TRPML1 is likely to be an essential regulator of lysosome ion homeostasis. We specifically hypothesize that stimulating TRPML1's Fe2+/Ca2+ channel activity in the lysosome using synthetic agonists can alleviate neurodegeneration associated with ML4 or NPC.\nTo this end, a high throughput screen was developed in a miniaturized format to screen against the Molecular Libraries Small Molecule Repository (MLSMR) to find small molecules that act either as inhibitors or agonist against the TRPML1 channel.\nNIH Chemical Genomics Center [NCGC]\nNIH Molecular Libraries Probe Centers Network [MLPCN]\nAssay Submitter (PI): Haoxing Xu, University of Michigan Ann Arbor\nTRPML1-DL cells are dissociated from flasks, counted and, brought up to a density of 500,000 cells per mL of media containing a 1X Tet inducer. Using a Multidrop Combi, 3uL of this cell solution is dispensed to each well of a 1536 TC treated, black, clear bottom hi base plate for a final cell density of 1,500 cells per well. The assay plates are incubated overnight (approximately 16 hours) at 37 degrees C and 5% CO2. Using a Multidrop Combi, 2uL of ABD Ca8 no wash dye plus quencher is added to each well. The assay plates incubate at room temperature in the dark for 45-90 minutes. The assay plate is read on the FDSS using the following protocol: 10 second baseline read, 23nL of compounds and controls are added using 1536 pintool, agonist read for 110 seconds, 1 uL EC80 addition (4uM final 54-4 diluted in media), antagonist read for 110 seconds.", "values": [
      {"compound": "Cc1csc(NCC(=O)c2c[nH]c3ccccc23)n1", "activation": "-0.545%"},
      {"compound": "COc1ccc(C2/C=C\\CN(C(=O)c3ccc(C)cc3)C(Cc3ccccc3)C(=O)N2Cc2ccc(F)cc2)cc1", "note": "(centres undefined)", "activation": "0.118%"},
      {"compound": "NC(=O)Nc1ccc(/C=C/c2ccnc3ccccc23)cc1", "activation": "-0.0317%"},
      {"compound": "COc1cc2nc(N3CCCN(C)CC3)nc(NC3CC3)c2cc1OC", "activation": "-0.539%"},
      {"compound": "COc1ccc(CCNc2nc(-c3ccc(Cl)cc3)cc(C(F)(F)F)n2)cc1OC", "activation": "-0.222%"},
      {"compound": "CCOc1ccc(/C=C(\\C#N)c2nc3ccccc3c(=O)[nH]2)cc1OC", "activation": "1.09%"},
      {"compound": "CCN1CCN(c2ncc3c(n2)CC(c2ccccc2O)CC3=O)CC1", "note": "(centres undefined)", "activation": "-0.182%"},
      {"compound": "OC(CBr)C[n+]1cccc2cc(Br)ccc21", "note": "(centres undefined)", "activation": "1.14%"},
      {"compound": "CCOc1ccc2oc(=O)cc(CN3CCN(C(=O)c4ccc(F)cc4)CC3)c2c1", "activation": "0.651%"},
      {"compound": "CC(=O)Nc1ccc(S(=O)(=O)N2N=NC3C2C2CC4C3(CN(C(=O)OC(C)(C)C)S4(=O)=O)O2)cc1", "note": "(centres undefined)", "activation": "0.118%"},
      {"compound": "CCCN1CCC(=O)N(C(CSc2ccc(C)cc2)Cc2ccccc2)CC1", "note": "(centres undefined)", "activation": "1.24%"},
      {"compound": "CN(C(=O)CN(CCO)CC(=O)N(C)C(C)(C)Cc1ccccc1)C(C)(C)Cc1ccccc1", "activation": "51.2% (active)"},
      {"compound": "Cc1cccc(NC(=O)COC(=O)c2ccccc2OCc2cccc(Br)c2)c1", "activation": "-0.0809%"},
      {"compound": "C=CCCN(C(Cc1ccccc1)C(=O)OC)S(=O)(=O)c1cc(Br)ccc1Br", "note": "(centres undefined)", "activation": "2.52%"},
      {"compound": "CN(C)c1ccc(/C=C2\\C=Cc3ccccc32)cc1Br", "activation": "0.0951%"},
      {"compound": "CN(CC(=O)Nc1ccc(C(N)=O)cc1)S(=O)(=O)c1ccc2c(c1)OCCO2", "activation": "0.311%"},
      {"compound": "CN(N=O)c1ccc(C=C2c3ccccc3-c3ccccc32)cc1", "activation": "-0.127%"},
      {"compound": "COc1ccc(/C=C/c2ccnc3ccccc23)cc1OC", "activation": "-0.507%"},
      {"compound": "Cc1ccc(Cn2cnc3c(cnn3C(C)(C)C)c2=O)c(F)c1", "activation": "1.07%"},
      {"compound": "COc1cc2nc(Cl)nc(NC3CC3)c2cc1OC", "activation": "-0.998%"},
      {"compound": "Cc1ccc(-c2nnc3ccc(SCC(N)=O)nn23)cc1", "activation": "-0.578%"},
      {"compound": "COC(=O)C1=C(c2ccccc2)c2ccccc2S(=O)(=O)N1CC(=O)Nc1ccccc1C(F)(F)F", "activation": "1.11%"},
      {"compound": "Cn1nnnc1SCC(=O)N1CCN(C(c2ccccc2)c2ccccc2)CC1", "activation": "2%"},
      {"compound": "Cc1cccc(CN2Cc3cccc4c3[C@H](C=CC4)CC2=S)c1", "activation": "-0.678%"},
      {"compound": "CCc1ccc(C2CC(=O)c3c([nH]c(C(=O)OCc4ccc(C)cc4)c3C)C2)cc1", "note": "(centres undefined)", "activation": "1.69%"},
      {"compound": "COc1ccc(Cl)cc1NC(=O)c1sc2nc3c(cc2c1N)CN(C)CC3", "activation": "1.12%"},
      {"compound": "CN1CCN(/[N+]([O-])=N/Oc2ccc([N+](=O)[O-])cc2[N+](=O)[O-])CC1", "activation": "1.19%"},
      {"compound": "Nc1ccc(/C=C/c2ccnc3ccccc23)c([N+](=O)[O-])c1", "activation": "17.6%"},
      {"compound": "CCOc1ccccc1NC(=O)Cn1nnc(C(=O)Nc2ccc(C)c(C)c2)c1N", "activation": "1.55%"},
      {"compound": "CS(=O)c1ccc(/C=C2\\C=Cc3ccccc32)cc1", "note": "(centres undefined)", "activation": "-0.666%"},
      {"compound": "CCn1c2ccccc2c2cc(CN3CCN(Cc4cccc(Cl)c4)CC3)ccc21", "activation": "1.83%"},
      {"compound": "CC(OC(=O)Cc1ccc(F)cc1)C(=O)N1CCc2ccccc21", "note": "(centres undefined)", "activation": "1.15%"},
      {"compound": "Cc1cccc(N2CCN(C(c3ccccc3)c3nnnn3CC3CCCO3)CC2)c1C", "note": "(centres undefined)", "activation": "83.5% (active)"},
      {"compound": "NC(=O)c1ccc(NC(=O)COC(=O)c2c3c(nc4ccccc24)/C(=C\\c2ccc4c(c2)OCO4)CCC3)cc1", "activation": "96% (active)"},
      {"compound": "CCC(=O)N1CCc2cc(Br)cc(S(=O)(=O)CCC(=O)NCCc3ccc(OC)c(OC)c3)c21", "activation": "-0.301%"},
      {"compound": "O=C(Nc1ccccc1)c1ccccc1OCc1ccccc1", "activation": "0.0539%"},
      {"compound": "CCCN(CCC)c1nc2c(C)cccn2c(=O)c1/C=C1/SC(=S)N(Cc2ccco2)C1=O", "activation": "17.6%"},
      {"compound": "O=C(/C=C(O)/C=C/c1ccc(O)cc1)/C=C/c1ccc(O)cc1", "activation": "80.8% (active)"},
      {"compound": "OCC(O)C(O)C(O)C(O)C=Nc1ccc(/C=C/c2ccnc3ccccc23)cc1", "note": "(centres undefined)", "activation": "6.02%"}
    ]}
  ]
}
